Screening data from PubChem BioAssay.
Only some compounds are listed: those with a hit (about 3.2% of all), similar ones and a draw of the others.
GDH-TPI inh – GDH-TPI coupling enzyme inhibitors, primary screen, artefact control for M. tuberculosis FBA inhibitor project, biochemical, absorbance, full deck; GDH-TPI coupled enzyme counterscreen, NADH absorbance; inhibition, % at 4.8 µM; hit rate 1.2% among 360,000; in the data active = inhibition above about 30%
PriA SSB inh – inhibitors of Klebsiella pneumoniae PriA binding to SSB C-terminal tail, primary screen, biochemical, AlphaScreen. PriA–SSB C-terminal tail interaction (Klebsiella pneumoniae). AlphaScreen SSBct-PriA binding, biotinylated peptide. inhibition, % at 33 µM. hit rate 0.6% among 430,000; in the data active = inhibition mostly above about 37%, no sharp cut-off; inactive = mostly below about 20%
Mtb betalactam – beta-lactam sensitization of Mtb H37Rv, H37Rv. M. tuberculosis H37Rv growth with meropenem, percent inhibition. inhibition, % at 25 µM. hit rate 0.27% among 330,000. AID 434955, 2010; call rule not given here;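 also: growth measured after seven days incubation then overnight dye step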
Mtb UGM inh – M. tuberculosis UGM enzyme inhibitors, primary screen, biochemical, fluorescence polarization, single point | UDP-galactopyranose mutase (Mycobacterium tuberculosis (strain ATCC 25618 / H37Rv)), … | AID 504406, 2011 | inhibition, % at 10 µM | hit rate 0.06% among 320,000 | purified UGM, fluorescence polarization probe displacement; in the data active = inhibition above about 10%, passing the limit was not always enough; inconclusive = no clear call, values can overlap the other calls
Target sequence (P9WIQ1 whole entry, looked up): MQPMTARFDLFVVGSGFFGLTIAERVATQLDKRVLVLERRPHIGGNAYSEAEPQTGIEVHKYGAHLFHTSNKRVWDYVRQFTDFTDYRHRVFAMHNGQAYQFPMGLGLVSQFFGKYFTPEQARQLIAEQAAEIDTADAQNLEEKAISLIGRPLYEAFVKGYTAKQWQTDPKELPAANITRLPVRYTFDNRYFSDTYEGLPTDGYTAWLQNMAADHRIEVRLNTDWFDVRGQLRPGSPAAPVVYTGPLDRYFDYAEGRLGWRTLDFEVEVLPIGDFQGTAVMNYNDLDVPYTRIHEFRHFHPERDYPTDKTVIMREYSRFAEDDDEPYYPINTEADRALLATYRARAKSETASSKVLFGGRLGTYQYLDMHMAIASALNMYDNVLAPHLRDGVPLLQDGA
Mtb FBA inh – Mtb FBA enzyme inhibitors, primary screen, biochemical, fluorescence, strain H37Rv. Fructose-bisphosphate aldolase (Mycobacterium tuberculosis (strain ATCC 25618 / H37Rv)), …. purified M. tuberculosis FBA, fluorescence read-out. inhibition, % at 1 µM. hit rate 2.3% among 360,000; in the data active = inhibition above about 27%
Rv3671c protease – Rv3671c serine protease inhibitors, primary screen, biochemical, fluorescence polarization, M. tuberculosis H37Rv. P9WHR9. inhibition, % at 5.96 µM. hit rate 0.048% among 320,000; in the data active = inhibition above about 38%;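 also: extracellular domain of Rv3671c used as enzyme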
Numbers stand for hits.

Screening COc1cccc(OC)c1C(=O)Nc1ccc2c(c1)N(C(=O)C(C)(C)C)CC2 returned PriA SSB inh inactive.
`COc1ccc(-c2cc(-c3ccccc3)c(C#N)c(S(C)=O)n2)cc1` (centres undefined) gave GDH-TPI inh 31.4, PriA SSB inh inactive, Mtb betalactam inactive, Mtb UGM inh inactive, Mtb FBA inh active and Rv3671c protease inactive.
`COc1cc2c(cc1OC)-c1cc3ccc(OC)c(OC)c3c[n+]1CC2` gave GDH-TPI inh 59, PriA SSB inh inactive, Mtb betalactam inactive, Mtb UGM inh inactive, Mtb FBA inh inactive and Rv3671c protease inactive.
For COc1ccc(-c2csc(CN3CCN(C(=O)c4cccc(Cl)c4)CC3)n2)cc1 the results were PriA SSB inh inactive.
Screening O=C(Nc1cccc(O)c1)c1cc(-c2cccs2)on1 returned GDH-TPI inh inactive, PriA SSB inh inactive, Mtb betalactam inactive, Mtb UGM inh inactive, Mtb FBA inh 165 and Rv3671c protease inactive.
Screening COCCn1c(C)cc(O)c(Cc2c(O)cc(C)n(CCOC)c2=O)c1=O returned PriA SSB inh inactive.
COc1ccc(C=NNC(=S)Nc2ccc(F)cc2)cc1OC was read as GDH-TPI inh 69, PriA SSB inh inactive and Mtb FBA inh inactive.
Screening O=C1OCCN1C(=O)[C@H]1[C@H](c2ccc(F)cc2)C(c2cccc(Cl)c2)=NN1c1ccccc1 returned GDH-TPI inh inactive, PriA SSB inh inactive and Mtb FBA inh inactive.
`Cc1ccc(C)c(Nc2c([N+](=O)[O-])cc(C(=O)N3CC(=O)Nc4ccccc43)cc2[N+](=O)[O-])c1` gave GDH-TPI inh inactive, PriA SSB inh 52.7, Mtb betalactam inactive, Mtb UGM inh inactive, Mtb FBA inh inactive and Rv3671c protease inactive.
CC(=O)Nc1c(OC(C)=O)ccc2c(C)cc(=O)oc12 was read as GDH-TPI inh inactive, PriA SSB inh inactive, Mtb betalactam inactive, Mtb UGM inh inactive, Mtb FBA inh active and Rv3671c protease inactive.
For COc1ccc(C2CC(c3ccccc3)=NN2c2ccc(/C=N/NC(=O)c3ccncc3)cc2)cc1 (centres undefined) the results were GDH-TPI inh inactive, Mtb betalactam inactive, Mtb UGM inh inactive, Mtb FBA inh inactive and Rv3671c protease inactive.
[O-][n+]1cccc2c(Br)cc(Br)c(O)c21 was read as GDH-TPI inh inactive, PriA SSB inh 69, Mtb betalactam inactive, Mtb UGM inh inactive, Mtb FBA inh inactive and Rv3671c protease inactive.
For Cc1ccc2nc(-c3cccc(S(=O)(=O)N(C)C)c3)cn2c1 the results were GDH-TPI inh inactive, PriA SSB inh inactive, Mtb betalactam inactive, Mtb UGM inh inactive, Mtb FBA inh inactive and Rv3671c protease inactive.
Cn1nc(C2CCN(C(=O)Nc3ccccc3Cl)CC2)n(C2CC2)c1=O was read as PriA SSB inh inactive.
COc1ccc(C(=O)N2C(=S)C(c3ccccc3)=NC23CCC(C)CC3)cc1OC (centres undefined) was read as PriA SSB inh 37.0.
O=C(Nc1ccc(S(=O)(=O)N2CCOCC2)cc1)c1ccc([N+](=O)[O-])o1 was read as GDH-TPI inh 32, PriA SSB inh inactive, Mtb betalactam inactive, Mtb UGM inh inactive, Mtb FBA inh inactive and Rv3671c protease inactive.
For Cc1cc(NC(=O)c2ccccc2S(C)(=O)=O)n(C)n1 the results were PriA SSB inh inactive.
Screening NC(=NOC(=O)c1ccccc1F)c1cccc([N+](=O)[O-])c1 returned PriA SSB inh inactive.
CC(C)=NNc1nc(-c2ccccc2)cs1 was read as GDH-TPI inh inactive, PriA SSB inh inactive, Mtb betalactam inactive, Mtb UGM inh inactive, Mtb FBA inh inactive and Rv3671c protease inactive.
Screening CCOc1ccc(Nc2cc(C)nc3ccc(C)cc23)cc1 returned GDH-TPI inh inactive, PriA SSB inh inactive, Mtb betalactam inactive, Mtb UGM inh inactive, Mtb FBA inh inactive and Rv3671c protease inactive.
Screening Nc1nnn(CC(=O)NN=Cc2ccc(O)cc2)n1 returned PriA SSB inh inactive.
`CCCCc1cc(=O)oc2cc(OCC(=O)Nc3cccnc3)c(Cl)cc12` gave GDH-TPI inh inactive, PriA SSB inh inactive, Mtb betalactam inactive, Mtb UGM inh inactive, Mtb FBA inh inactive and Rv3671c protease inactive.
`COC(=O)/C(C#N)=C/c1c(Oc2ccc(Cl)c(C)c2)nc2ccccn2c1=O` gave PriA SSB inh inactive.
`O=C(Nc1ccc(N2CCCCC2=O)cc1)c1ccc(Br)o1` gave PriA SSB inh inactive.
For COCCCNC(=O)Cc1c(C)c2cc3c(cc2oc1=O)OC(C)(C)CC3 the results were GDH-TPI inh inactive, PriA SSB inh inactive, Mtb betalactam inactive, Mtb UGM inh inactive, Mtb FBA inh 192 and Rv3671c protease inactive.
For CCN(CC)C(=O)CSc1nc2c(sc(=S)n2-c2ccccc2)c(=O)n1-c1ccc(OC)cc1OC the results were GDH-TPI inh inactive, PriA SSB inh inactive, Mtb betalactam inactive, Mtb UGM inh inactive, Mtb FBA inh active and Rv3671c protease inactive.
`COc1ccc(O)c(/C=N/NC(=S)Nc2cccc(S(=O)(=O)N(C)C)c2)c1` gave GDH-TPI inh inactive, Mtb betalactam inactive, Mtb UGM inh inactive, Mtb FBA inh inactive and Rv3671c protease inactive.
`CCn1c(C(=O)NCCCc2ccccc2)cc2sccc21` gave GDH-TPI inh inactive, PriA SSB inh inactive, Mtb betalactam inactive, Mtb UGM inh inactive, Mtb FBA inh inactive and Rv3671c protease inactive.
Screening CCOc1ccc(OCC(=O)N2CCN(c3nccn3-c3ccc(C)cc3)CC2)cc1 returned PriA SSB inh 60.
For CCOC(=O)c1sc(NC(=S)NC(=O)c2ccco2)nc1C the results were GDH-TPI inh 35, PriA SSB inh inactive, Mtb betalactam inactive, Mtb UGM inh inactive, Mtb FBA inh inactive and Rv3671c protease inactive.
Screening Cc1cc(/C=C(\C#N)C(N)=O)c(C)n1-c1ccc(N2CCOCC2)c([N+](=O)[O-])c1 returned GDH-TPI inh 37.8, PriA SSB inh inactive, Mtb betalactam inactive, Mtb UGM inh inactive, Mtb FBA inh inactive and Rv3671c protease inactive.
Screening O=C(NCCN1Cc2cc(Cl)ccc2OCC1=O)c1cnccn1 returned PriA SSB inh 50.
`COc1cccc(-c2nnc(NC(=O)c3ccc(Cl)s3)o2)c1` gave GDH-TPI inh 41, PriA SSB inh inactive, Mtb betalactam inactive, Mtb UGM inh inactive, Mtb FBA inh inactive and Rv3671c protease inactive.
